Experimental data published in the OligoGym collection.

The sequences below were run against GPKOW (assay: pooled miR-30 sensor sort-seq; sequence = guide strand). Settings: shRNA.
Further: reference of the scale not given here.

Row | Sequence | sensor-assay potency score (higher = more potent)
1 | TTCTCTTGCTCCTCATCTGGTC | -0.383
2 | TACATGTTGTCCACAAACCGCA | -0.382
3 | TAGGACATCTTCAATTATCATC | -1.06
4 | TTCTTGTCAAACTCCTGCTGGG | -0.621
5 | TCAATTATCATCTTGGTGTTGT | 0.378
6 | TCTTCAATTATCATCTTGGTGT | -0.0614
7 | TTCAATTATCATCTTGGTGTTG | -0.529
8 | TTCACTACTTGATTGAAGGTGC | 0.973
9 | TTCTCTTGGCAGTTGCACCAAA | -0.529
10 | TACAGAACTGGTACCAGCCTGG | -0.224
11 | TCACTAACAGTCACCACCCGGC | -0.433
12 | TAAATTTTGGTAAATATTGGGT | -0.472

What follows are sequences tested against GPR109B in the same assay as above. Settings: shRNA.

Row | Sequence | sensor-assay potency score (higher = more potent)
13 | TAGGCCAACAGTGATGCCCCAC | -0.395
14 | TTGGCAATGAAGTCATCTCGGA | -0.164
15 | TTGGAATGGTTATTTGAGGTTG | -0.497
16 | AAACATGAAGAGCACCAGCCGG | -1.47
17 | TCACCTGTTATCTTCCTCTGGA | -0.218
18 | TGCAGTGCCATTCTGGATCAGC | -0.994
19 | ATTCTGGATCAGCAACTTCTTC | -1.51
20 | TAGAAAGTCAGCTACTGCCAGG | -1.14
21 | TGGCAATGAAGTCATCTCGGAA | -1.54
22 | TAGTAGTCCATCACGAACGGCA | -0.532
23 | ATAGTAGTCCATCACGAACGGC | -1.03
24 | AACATGAAGAGCACCAGCCGGC | -0.505

The sequences below were run against GPR123 in the same assay as above. Settings: shRNA.

Row | Sequence | sensor-assay potency score (higher = more potent)
25 | TTCTAGCAATTTACCCTTGGGC | -1.05
26 | TTCTGCAGCACGGAGGCGCCGG | -0.928
27 | TCGCAGTGCATCTTGGCGCAGC | -1.13
28 | TCGTTCTGCAGCACGGAGGCGC | -0.763
29 | TAATTCCTGATGTTCGTGGCAG | -0.373
30 | TAGCAATTTACCCTTGGGCAGC | -1.23
31 | TGCATCTTGGCGCAGCACGGGG | -1.59
32 | TTCTTGGTCACCTGCTTGTAGA | -1.61
33 | AACAGGAACAGCGTGAAGGCGG | -0.39
34 | TTTTCCAGGGTCCCGTTCGGAT | -1.35
35 | TGTGTGCGCAGCTCGTACCTGC | -0.983
36 | TGTAGAATAGTGCAGCACGATG | -1.66

The sequences below were run against GPR137 in the same assay as above. Settings: shRNA.

Row | Sequence | sensor-assay potency score (higher = more potent)
37 | AGTGCTGTCAGGTTGTAGCAGG | -1.93
38 | ATGACGAACAGGGAGTCGCTCA | -1.35
39 | TCAGACACATTGTACCAGCCGT | -0.426
